Values joined by “and” are separate entries in the source; they are usually repeats but may differ in a detail not shown here. Equal values may be shown once. Values without a mark were called inactive. Results filed as inconclusive are left out. Active and inactive are the calls of the source. Calls follow the shape of the dose curve; as a rule, active = well fitted curve in the direction sought with a large enough effect; inconclusive = small, poorly fitted or top-dose-only effect, or another doubt; inactive = no such curve, though single readings can be large; an effect the other way counts as inactive or inconclusive.

Assay [1] deals with Glutathione peroxidase 1 (Homo sapiens) (UniProt P07203). Put plainly: Primary qHTS Assay for Inhibitors of Recombinant Selenoprotein Glutathione Peroxidase 1 (GPX1) (AID 1845191). Also: nearly all actives have a fitted effect of over 65% in size. Also: potency is read from the fitted curve at half-maximal effect. In outline: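 10 nM GPX1 + cpd, 30 min RT; start w/ 1 mM GSH, 0.5 mM cumene hydroperoxide, 0.5 mM NADPH, 100 nM GR, 0.01% BSA; buffer 50 mM Tris-HCl pH 7.5, 2 mM EDTA, 150 mM NaCl; Fl 340/450, 0 & 15 min.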
(In qHTS, concentration-response curves come from the screen itself.)

In assay [2] the target is Phospholipid hydroperoxide glutathione peroxidase GPX4 (Homo sapiens) (UniProt P36969). As to the kind of experiment: Primary qHTS Assay for Inhibitors of Recombinant Selenoprotein Glutathione Peroxidase 4 (GPX4) (AID 1845192). Also: nearly all actives have a fitted effect of over 65% in size. Also: potency is read from the fitted curve at half-maximal effect. In a few lines:
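NADPH consumption, followed by fluorescence at 340/450 nm between 0 and 15 min, reports GPX4 activity via coupled glutathione reductase (100 nM). Enzyme 200 nM was pre-exposed to compound 30 min; 0.5 mM cumene hydroperoxide and 1 mM GSH served as substrates.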

Assay [3] has as its system Nanoluciferase (engineered Oplophorus gracilirostris luciferase). Put plainly: Primary Nanoluciferase (NLuc) qHTS assay for identification of artifact compounds. (AID 1845222).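 Also: NLuc secreted into diluted conditioned medium of S16 cells.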 In a few lines: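 NLuc from S16 cell medium (1:55) plus test compounds, 15 min, room temperature. Luminescence after Nano-Glo (1:100) addition, 5 min.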
Assay [4] can be described thus: Primary redox qHTS assay for identification of artifact compounds. (AID 1845223). In outline:
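Amplex Red (25 uM) and HRP (250 mU/mL) in HBSS, with compounds for 15 min, then 250 uM DTT for 30 min, room temperature, dark. Fluorescence 525/598 nm read; normalized to DMSO and 10 uM DA3003; Hill fit.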

The nature of assay [5]: Quantitative High-Throughput drug screen in 47 multiple myeloma cell lines against the NCATS MIPE library collection: Delta47_JCRB cell viability assay (AID 1918925; also: nearly all actives have a fitted effect of over 45% in size; also: potency is read from the fitted curve at half-maximal effect). In outline: (§1)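 Primary qHTS used for cherry-picking: cells at 500/well, library compounds for 48 h (37C, 5% CO2), luminescent ATP assay.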
The nature of assay [6]: Quantitative High-Throughput drug screen in 47 multiple myeloma cell lines against the NCATS MIPE library collection: EJM_DSMZ cell viability assay (AID 1918926; also: nearly all actives have a fitted effect of over 30% in size; also: potency is read from the fitted curve at half-maximal effect). In outline:
as §1

The nature of assay [7]: Quantitative High-Throughput drug screen in 47 multiple myeloma cell lines against the NCATS MIPE library collection: AMO1_DSMZ cell viability assay (AID 1918927; also: nearly all actives have a fitted effect of over 30% in size; also: potency is read from the fitted curve at half-maximal effect). In a few lines:
as §1

The nature of assay [8]: Quantitative High-Throughput drug screen in 47 multiple myeloma cell lines against the NCATS MIPE library collection: FR4_PLB cell viability assay (AID 1918924; also: nearly all actives have a fitted effect of over 35% in size; also: potency is read from the fitted curve at half-maximal effect). In outline: as §1
Assay [9] can be described thus: Quantitative High-Throughput drug screen in 47 multiple myeloma cell lines against the NCATS MIPE library collection: ARP1_JJKsccF8 cell viability assay (AID 1918928; also: nearly all actives have a fitted effect of over 40% in size; also: potency is read from the fitted curve at half-maximal effect). In a few lines: (§2)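 Myeloma cells at 500 per well in 1536-well format treated with MIPE 4.0 library by pin transfer for 48 h at 37C, 5% CO2. Viability from ATP luminescence (CellTiter-Glo), normalized to DMSO (100%) and media-only (0%) wells.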

Assay [10] in a line: Quantitative High-Throughput drug screen in 47 multiple myeloma cell lines against the NCATS MIPE library collection: Karpas620_DSMZ cell viability assay (AID 1918959). Also: nearly all actives have a fitted effect of over 30% in size. Also: potency is read from the fitted curve at half-maximal effect. In a few lines:
as §1

Assay [11] in a line: Quantitative High-Throughput drug screen in 47 multiple myeloma cell lines against the NCATS MIPE library collection: ARD_JJKsccE7 cell viability assay (AID 1918929; also: potency is read from the fitted curve at half-maximal effect). In a few lines: as §1
Assay [12] in a line: Quantitative High-Throughput drug screen in 47 multiple myeloma cell lines against the NCATS MIPE library collection: Karpas417_ECACC cell viability assay (AID 1918961). Also: potency is read from the fitted curve at half-maximal effect. Conditions: Karpas417 myeloma viability, CellTiter-Glo ATP luminescence, 48 h; viability (% of DMSO): at 45.8 µM (top of the series) unless noted. In outline: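 We plated 500 myeloma cells per well, pinned in MIPE 4.0 compounds, and incubated for 48 hours at 37C. ATP was then quantified with CellTiter-Glo, with DMSO and media-only wells defining 100% and 0%.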
Background: ATP-based viability assays read luminescence as a measure of living cells.

Assay [13] in a line: Quantitative High-Throughput drug screen in 47 multiple myeloma cell lines against the NCATS MIPE library collection: KMM1_JCRB cell viability assay (AID 1918960). Also: nearly all actives have a fitted effect of over 30% in size. Also: potency is read from the fitted curve at half-maximal effect. In a few lines:
as §2

Assay [14] is described as follows: Quantitative High-Throughput drug screen in 47 multiple myeloma cell lines against the NCATS MIPE library collection: JIM3_ECACC cell viability assay (AID 1918963; also: nearly all actives have a fitted effect of over 35% in size; also: potency is read from the fitted curve at half-maximal effect). In outline:
as §1

Assay [15] is described as follows: Quantitative High-Throughput drug screen in 47 multiple myeloma cell lines against the NCATS MIPE library collection: KHM11_PLB cell viability assay (AID 1918962). Also: nearly all actives have a fitted effect of over 35% in size. Also: potency is read from the fitted curve at half-maximal effect. In a few lines:
as §1

Chain of Glutathione peroxidase 1 (Homo sapiens) (P07203 whole entry, looked up): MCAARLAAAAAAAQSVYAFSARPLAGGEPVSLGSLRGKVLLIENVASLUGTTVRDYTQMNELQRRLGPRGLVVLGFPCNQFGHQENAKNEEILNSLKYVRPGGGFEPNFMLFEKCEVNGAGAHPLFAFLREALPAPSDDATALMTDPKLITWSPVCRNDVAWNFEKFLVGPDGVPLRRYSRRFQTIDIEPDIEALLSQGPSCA
Chain of Phospholipid hydroperoxide glutathione peroxidase GPX4 (Homo sapiens) (P36969 whole entry, looked up): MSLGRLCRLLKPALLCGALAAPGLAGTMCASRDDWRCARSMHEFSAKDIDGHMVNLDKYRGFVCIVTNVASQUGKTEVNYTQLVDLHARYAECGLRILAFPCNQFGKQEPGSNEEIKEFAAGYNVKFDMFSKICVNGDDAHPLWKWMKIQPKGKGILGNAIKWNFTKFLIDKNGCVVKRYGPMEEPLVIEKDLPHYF

Take `CN(C)C(=O)c1ccc(S(=O)(=O)c2ccc(NC(=O)[C@@](C)(O)C(F)(F)F)c(Cl)c2)cc1`: the Potency entry in assay [1] and in [2] was “inactive” in each case. For the same compound, the outcome in assay [3] and in [4] was inactive. The Potency in assay [5] was 10.5 µM (active); in assay [6], 23.5 µM (active); in [7] it was 14.8 µM (active).

As to `COc1ccc(CC2=NN3C([C@@H](CCc4ccccc4)[C@@H](C)O)=NC(C)C3C(=O)N2)cc1OC` (stereo not given in full), the Potency result in [1], in [2], in assay [8], in assay [6], in assay [7] and in [9] was “inactive” throughout. In addition, the Potency entry in assay [10] is “inactive”.

On to `CCCc1nn(C)c2c(=O)[nH]c(-c3cc(S(=O)(=O)N4CCN(C)CC4)ccc3OCC)nc12`, for which the Potency entry in [1], in assay [2], in [7], in assay [11] and in assay [12] was “inactive” throughout. For the same compound, the call in assay [3] and in assay [4] was inactive.

For `O=C(c1cc(Cc2n[nH]c(=O)c3ccccc23)ccc1F)N1CCN(C(=O)C2CC2)CC1`, the Potency entry in [1], in assay [2], in assay [8], in assay [9] and in [10] was “inactive” in each case. The result in assay [3] and in [4] was inactive.

For `O=C(Nc1ccc(F)c(C(F)(F)F)c1)Nc1nnc(-c2ccncc2)s1`, the Potency result in assay [1], in assay [2] and in assay [11] was “inactive” in each case. The compound was classed as inactive in [3] and in assay [4]. Besides, the results for the Potency in assay [8] and in assay [6] were 3.32 µM (active) and 5.9 µM (active), respectively.

As for `Cc1ccnc(NS(=O)(=O)c2ccc(NC(=O)Nc3ccc(S(=O)(=O)Nc4nccc(C)n4)cc3)cc2)n1`, the Potency entry in assay [1], in [2] and in assay [9] was “inactive” in each case. Also, the call in [4] was inactive. The Potency was 14.8 µM (active) in assay [7], 23.5 µM (active) in [11], 16.6 µM (active) in assay [10] and 14.8 µM (active) in assay [13].

As for `CNCc1ccc(-c2[nH]c3cc(F)cc4c3c2CCNC4=O)cc1`, the Potency in assay [1] was 20.2 µM (active); in assay [2] it was 11.4 µM (active) and 12.8 µM (active) and 15.8 µM (active); in [7], 8.33 µM (active); in assay [11] it was 5.9 µM (active). Besides, the call in assay [3] and in [4] was inactive. Besides, the Potency entry in assay [8], in assay [9] and in [10] was “inactive” each time.

Take `CCCCCCCc1ccc(CCc2cccc(O)c2C(=O)O)cc1`: the Potency result in assay [1], in [8], in assay [7] and in [10] was “inactive” throughout. In addition, the results for the Potency in assay [2] and in assay [14] were 20.2 µM (active) and 20.9 µM (active), respectively.

Consider `N#Cc1ccc(C(c2ccc(C#N)cc2)n2cncn2)cc1`, for which the Potency result in assay [1], in assay [2] and in [6] was “inactive” throughout. The Potency in [8] is 14.8 µM (active); in [11], 6.62 µM (active); in [10], 18.7 µM (active).

Take `CCCc1nc2c(C)cc(-c3nc4ccccc4n3C)cc2n1Cc1ccc(-c2ccccc2C(=O)O)cc1`: the Potency result in [1], in [2], in [5], in [6], in [7] and in [9] was “inactive” each time. Besides, the Potency result in assay [11], in assay [10], in assay [13], in [15] and in assay [14] was “inactive” each time.

Consider `Cn1c(=O)c(F)c(Nc2ccc(I)cc2F)c2c(=O)n(C[C@@H](O)CO)cnc21`, for which the Potency entry in assay [1], in [2], in [8] and in assay [6] was “inactive” throughout. The Potency in assay [10] is 0.0118 µM (active); in assay [14] it was 3.32 µM (active).

On to `CCOc1cc(N2CCC(O)CC2)ccc1Nc1ncc2c(n1)N(C)c1ccccc1C(=O)N2C`, for which the Potency result in [1] and in [2] was “inactive” in each case. In addition, the Potency in [8] is 11.8 µM (active); in assay [7], 1.32 µM (active); in [9] it was 10.5 µM (active); in assay [11], 1.05 µM (active); in assay [10] it was 0.332 µM (active); in assay [15], 0.935 µM (active). Further, the Potency in [14] was 8.33 µM (active).

For `NC(=O)c1ccc(I)c([N+](=O)[O-])c1`, the Potency entry in [1], in assay [2], in assay [8], in assay [9] and in [11] was “inactive” in each case. The Potency in assay [14] was 18.7 µM (active).

For the compound `OCCC#Cc1nc(-c2ccc(F)cc2)c(-c2ccncc2)n1CCCc1ccccc1`, the Potency entry in [1] and in assay [2] was “inactive” each time. Further, the Potency in assay [7] is 23.5 µM (active); in assay [11] it was 16.6 µM (active); in [10], 20.9 µM (active); in [14], 23.5 µM (active).

For `CCc1ccc(CCOc2ccc(CC3SC(=O)NC3=O)cc2)nc1` (stereo not given), the Potency entry in assay [1], in assay [2], in [8], in [7], in assay [11] and in assay [13] was “inactive” throughout. For the same compound, the Potency result in assay [15] and in [14] was “inactive” throughout.

As for `Cc1cc(-c2ccc(CC(=O)Nc3ccc(-c4cccnc4)cc3)cc2)ccn1`, the Potency result in assay [1] and in assay [2] was “inactive” in each case. For the same compound, the Potency is 18.7 µM (active) in assay [7], 16.6 µM (active) in assay [11], 16.6 µM (active) in [12] and 18.7 µM (active) in assay [14].

In the case of `CCCCNc1cc(C(=O)O)cc(S(N)(=O)=O)c1Oc1ccccc1`, the Potency result in [1], in assay [2], in assay [8], in assay [6], in assay [7] and in assay [10] was “inactive” throughout. Besides, the Potency entry in assay [13] and in assay [14] was “inactive” throughout.

As for `O=c1ncn2nc(Sc3ccc(F)cc3F)ccc2c1-c1c(Cl)cccc1Cl`, the Potency entry in assay [1], in assay [2], in assay [8] and in assay [14] was “inactive” each time. For the same compound, the Potency in assay [7] is 18.7 µM (active).

For the compound `COc1ccc(C2=N[C@H](c3ccc(Cl)cc3)[C@H](c3ccc(Cl)cc3)N2C(=O)N2CCNC(=O)C2)c(OC(C)C)c1`, the Potency result in assay [1], in assay [2], in assay [11] and in assay [10] was “inactive” in each case. Besides, the Potency in assay [7] is 1.66 µM (active); in assay [14], 18.7 µM (active).

As for `OC[C@H](Cc1ccccc1)Nc1nc(Oc2ccc3c(c2)CCC3)nc2c1ncn2Cc1ccc(-c2ccccc2)cc1`, the Potency entry in [1], in [2], in assay [8], in assay [6] and in assay [12] was “inactive” each time.
